# Assay results from PubChem BioAssay AID1851 (National Center for Advancing Translational Sciences (NCATS), 2009).
# “And” between values parts separate entries of the source, which are not always exact repeats. Identical values can stand only once. In all, about 16,000 compounds went through this assay and about 2,600 (16%) were called active. Not shown: some 20% with an inconclusive outcome. A selection follows. Values without a mark were called inactive. The call rests on the fitted dose curve; in most records, active means well fitted curve in the direction sought with a large enough effect; inconclusive means small, poorly fitted or top-dose-only effect, or effect the other way; inactive means no such curve, though single readings can be large or run the other way.
# Target: Cytochrome P450 2D6 (Homo sapiens) (UniProt P10635)
# Test: Cytochrome panel assay with activity outcomes
# Conditions: recombinant CYP, pro-luciferin dealkylation, luminescence, p450-cyp2d6; series mostly up to 57.1 µM; activity, negative = inhibition: at the top concentration
# On the % scale 0 is the no-effect control and ±100 the full control effect.
# Sequence of Cytochrome P450 2D6 (Homo sapiens) (P10635 whole entry, looked up): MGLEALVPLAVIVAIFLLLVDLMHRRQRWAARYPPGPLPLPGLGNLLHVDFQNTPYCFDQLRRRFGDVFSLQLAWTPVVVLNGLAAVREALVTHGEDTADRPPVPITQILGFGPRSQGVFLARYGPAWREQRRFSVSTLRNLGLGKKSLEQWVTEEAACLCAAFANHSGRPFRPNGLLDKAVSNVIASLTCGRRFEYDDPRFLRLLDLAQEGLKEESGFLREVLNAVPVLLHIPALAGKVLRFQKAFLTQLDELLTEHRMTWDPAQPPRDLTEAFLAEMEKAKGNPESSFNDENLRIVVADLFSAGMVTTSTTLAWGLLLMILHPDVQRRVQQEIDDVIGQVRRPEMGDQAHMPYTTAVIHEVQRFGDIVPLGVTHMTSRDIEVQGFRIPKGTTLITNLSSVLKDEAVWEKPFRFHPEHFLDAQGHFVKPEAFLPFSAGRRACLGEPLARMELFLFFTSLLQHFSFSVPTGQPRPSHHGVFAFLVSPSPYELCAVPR
SMILES,"activity, negative = inhibition",AC50
CSC(=NC#N)N1CCN(c2ccc(Cl)cc2)CC1,–,0.316 µM (active)
CC(=O)O[C@H]1C2=CO[C@H](C)[C@H]3[C@H]4C5=C([C@H](O)[C@H]6O[C@@H]6C5=O)[C@H](O[C@H]4C)[C@@]23C(=O)[C@H]2O[C@@H]21,17.5% [at 11.4 µM],–
CCCCSc1ccc2nc(-c3ccc(C#N)cc3)cn2c1,-24.5%,–
Cc1cc(NS(=O)(=O)c2ccc(NC(=O)CN3C(=O)c4ccccc4C3=O)cc2)nc(C)n1,-5.29%,–
O=C1C=C(NCCc2cc(Br)c(O)c(Br)c2)C(=O)c2ncccc21,–,1.58 µM (active)
Cc1ccc2ccccc2c1CSc1nc(N)nc2c1ncn2CC(C)C,–,3.98 µM (active)
CS(=O)(=O)Nc1cccc(-c2ccc3ncnc(N4CCNCC4)c3c2)c1,3%,–
Cc1ccccc1-c1nc(Nc2ccncc2)c2ccccc2n1,-15.9%,–
C=CCNC(=S)Nc1ccc2nc(C)c(C)nc2c1,-21.9%,–
O=C(O)c1ccccc1-c1ccccc1C(=O)Nc1ccccc1,20%,–
Cc1ccccc1OC/C(O)=C(\C#N)c1nc2ccccc2[nH]1,12.1%,–
COc1cccc(C(=O)NCCN2CCOCC2)c1,-17.2%,–
O=C1C[C@@H](O)[C@@H](O)[C@H]2[C@@H]3C(=O)N(C[C@@H]4CCCO4)C(=O)[C@@H]3CC[C@H]12,4.56% [at 11.4 µM] and 6.17% [at 11.4 µM],–
CC(C)N(CCNC(=O)C1CCN(S(=O)(=O)N2CCOCC2)CC1)Cc1ccccc1,-20.1%,–
CC(=O)C1=NOC(CNC(=O)c2c(-c3ccccc3Cl)noc2C)C1 (stereo not given),–,inactive
O=C(N/N=C/c1ccncc1)c1cc2c(ccc3ccccc32)o1,-14.2%,–
COc1ccc(S(=O)(=O)N(CCc2ccccc2)CC(=O)N2CCOCC2)cc1,-14.5%,–
CCCCC(=O)NC(Nc1cc(C)ccn1)(C(=O)OCC)C(F)(F)F (stereo not given),-6.47%,–
O=c1c2ccc(Cl)cc2nc(-c2cccc(C(F)(F)F)c2)n1O,-2.94%,–
CCCCCc1nc2c(C#N)c(-c3ccc(Cl)cc3)ccn2n1,-15.8%,–
O=S(=O)(O)c1ccc(-c2nnc(-c3ccccn3)nc2-c2ccc(S(=O)(=O)O)o2)o1,16.6% [at 11.4 µM],–
CCCCN(C(=S)Nc1ccccc1)C1CCS(=O)(=O)C1 (stereo not given),-11.8%,–
COc1ccccc1-c1nc(NC2CC2)c2ccccc2n1,–,20 µM (active)
COc1ccc(-c2cc3ccccc3n2CC(O)CNCCO)cc1 (stereo not given),–,0.562 µM (active)
O=C(c1cnccn1)N1CCC2(CCCN(C(c3ccccc3)c3ccccc3)C2)CC1,–,10 µM (active)

SMILES,"activity, negative = inhibition",AC50
CCCOc1ccc(C(=O)NNC(=S)NC(=O)c2cc(-c3ccccc3)nc3ccccc23)cc1,3.87%,–
CCCCNCCOCCSc1ccc(Cl)cc1,–,1.58 µM (active)
COc1ccc(/C=C/C(=O)Nc2cc(C(F)(F)F)ccc2Cl)cc1,–,2.82 µM (active)
CC(NC(=O)c1ccc(Cn2cc([N+](=O)[O-])cn2)o1)c1ccccc1 (stereo not given),-9.64%,–
C[C@@]1(C(NC(=O)Cc2ccccc2)c2ccc(-c3ccccc3)cc2)C[C@H]1C1CCCCC1 (stereo not given in full),2.63%,–
CCc1cc2c(NCCO)ncnc2s1,-3.72%,–
Cc1nn(Cc2ccc(Cl)cc2)c(C)c1NC(=O)CSc1nc2c(c(C(F)(F)F)n1)CCc1ccccc1-2,-21.3%,–
N#Cc1cccc(-c2nc3cnc(N4CCOCC4)nc3n(C3CC3)c2=O)c1,3.06%,–
Cc1ccc(C(=O)N/N=C/c2nc3ccccc3n2C)cc1,-3%,–
Cc1ccc([N+](=O)[O-])cc1NC(=S)NC(=O)C(C)(C)C,13.5%,–
O=C(Oc1ccccc1)N1CCC[C@@]2(CCN(c3ccccn3)C2)C1,–,7.94 µM (active)
COc1cccc(-c2cc(C(F)(F)F)n3ncc(S(=O)(=O)c4ccccc4)c3n2)c1,2.47%,–
Nc1ncnc2c1ncn2CCCCC(=O)O,-3.98% [at 11.4 µM],–
Cc1cnc(CNc2ccnc(-c3ccccc3C(F)(F)F)n2)cn1,-3.39%,–
COC(=O)N1CCC2(CC1)CN(c1ccc(-c3ccccc3)cc1)C2,-10.2%,–
O=C(Nc1ccc(Cl)cc1Cl)c1cccc(N2C(=O)C=CC2=O)c1,-19.8%,–
O=C(N/N=C/c1cccc(F)c1)c1csc2c1CCCC2,-28.5%,–
Cc1ccc2nc(C3CCCN(C(=S)Nc4ccccc4C)C3)[nH]c2c1 (stereo not given),–,2 µM (active)
COC(=O)[C@@H]1CC[C@H](C)[C@@H](c2ccc(C)cc2)N1C(=O)c1ccc(/C=N\OC[C@@H]2O[C@H](c3ccccc3)C=C[C@@H]2Oc2ccc(OC)cc2)cc1,3.42% [at 11.4 µM],–
Cc1ccc(N=Nc2ccc(N)cc2C)c(S(N)(=O)=O)c1,3.5% [at 11.4 µM],–
CC[n+]1c(P(=O)([O-])c2ccccc2)[nH]c2ccccc21,-7.96%,–
CS(=O)(=O)N1CCC[C@@]2(CCN(c3ccccn3)C2)C1,-4.03%,–
O=c1[nH]ncn2cccc12,1.89%,–
CN[C@@H]1[C@H](O[C@H]2[C@@H](O[C@@H]3[C@@H](O)[C@@H](O)[C@@H](N=C(N)N)[C@@H](O)[C@@H]3N=C(N)N)O[C@@H](C)[C@]2(O)CO)O[C@H](CO)[C@@H](O)[C@@H]1O,6.76% [at 25.6 µM],–
c1cncc(-c2cncnc2-n2ccnc2)c1,-0.954%,–
